From PubChem
Shown are actives, neighbours in structure and some others; about 1.2% of the full set was active somewhere.
RGS8-Gao = human RGS8-Galphao interaction regulation | P09471 | multiplexed bead flow cytometry, RGS8-Galphao binding; actives lie on both sides | response (percent of control binding), % at 10 µM | actives 0.34% (n = 220,000); in the data active means response below about 60% or above about 140%; inactive means in between;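 further: Galphao activated as the GDP aluminium fluoride complex binding bead-coupled RGS8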
Target sequence (P09471 whole entry, looked up): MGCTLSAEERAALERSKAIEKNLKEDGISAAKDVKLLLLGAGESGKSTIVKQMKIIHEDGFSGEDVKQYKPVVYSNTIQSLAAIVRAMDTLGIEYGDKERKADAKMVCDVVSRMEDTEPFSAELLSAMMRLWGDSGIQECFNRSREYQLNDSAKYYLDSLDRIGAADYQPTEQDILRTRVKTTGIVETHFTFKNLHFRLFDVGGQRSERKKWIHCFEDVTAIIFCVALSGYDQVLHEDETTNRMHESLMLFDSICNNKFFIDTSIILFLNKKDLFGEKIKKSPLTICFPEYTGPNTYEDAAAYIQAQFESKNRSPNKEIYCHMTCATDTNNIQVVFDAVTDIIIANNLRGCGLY
RGS7-Gao = regulators of human RGS7-Galphao interaction; P09471; Multiplexed bead flow cytometry, RGS7-Galphao binding; actives lie on both sides; binding response (% of control), % at 10 µM; actives 0.35% (n = 220,000); in the data active means binding response below about 49% or above about 150%; inconclusive means no clear call, values can overlap the other calls; inactive means in between;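 further: fluorescent Galphao held in activated GDP-AlF4 state binding bead-coupled RGS7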
RGS4-Gao reg = human RGS4-Galphao interaction regulation. P09471. Multiplexed bead flow cytometry, RGS4-Galphao binding; actives lie on both sides. binding response (% of control), % at 10 µM. actives 0.33% (n = 220,000); in the data active means binding response below about 49% or above about 150%; inactive means in between;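 further: fluorescent Galphao activated with aluminum fluoride binding bead-coupled RGS4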
RGS16-Gao HTS = modulates binding between human RGS16 and Galphao; O15492+P09471; bead-based flow cytometry RGS16-Galphao binding, fluorescence; actives lie on both sides; binding response (% of control), % at 10 µM; actives 0.38% (n = 220,000); AID 1441;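 further: Galphao activated by GDP with aluminum fluoride before binding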
Target sequence (O15492 whole entry, looked up): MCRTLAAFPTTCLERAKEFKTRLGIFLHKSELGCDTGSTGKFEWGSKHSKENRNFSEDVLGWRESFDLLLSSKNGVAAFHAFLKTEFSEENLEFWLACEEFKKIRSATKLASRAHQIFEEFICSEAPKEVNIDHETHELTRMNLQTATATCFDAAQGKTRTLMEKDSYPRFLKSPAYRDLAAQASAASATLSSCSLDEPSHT
Target sequence (P09471 whole entry, looked up): as the sequence (P09471 whole entry, looked up) above
Avidin bead fluor = compound fluoresces at 488/530 nm on avidin beads; compound fluorescence 488/530 nm, flow cytometry; hits give high values; fluorescence (KMESF) at 10 µM; actives 0.38% (n = 220,000); in the data active means fluorescence above about 47
GSH bead fluor = compound fluoresces at 488/530 nm on GSH beads. actives 0.25% (n = 190,000). GSH beads flow cytometry, compound fluorescence 488/530 nm; hits give high values. AID 1776. fluorescence (KMESF) at 10 µM; in the data active means fluorescence above about 89;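 further: glutathione beads carrying GST-tagged Bcl family fusion proteins plus one bare bead set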
RGS4-Gao HTS = RGS4-Galphao interaction regulator (human) | shares compounds with RGS16-Gao HTS | multiplexed bead flow cytometry, RGS–Galpha-o binding | RGS4–Galpha-o binding response, % at 10 µM | actives 99% (n = 1,600) | AID 1504;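 further: fluorescently labeled Galpha-o bound to GDP with aluminium fluoride binding biotinylated RGS beads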
Avidin counter = counter-screen: compounds disrupting biotin binding to avidin beads; shares compounds with RGS16-Gao HTS; streptavidin beads, fluorescein-biotin binding, flow cytometry; inhibition, % at 10 µM; 1,700 tested, under 10 active; AID 1783;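 active means inhibition above 50%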;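 further: median green fluorescence of gated singlet beads compared with DMSO control wells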
RGS8-Gao confirm = RGS8-Galphao interaction regulation, single point confirmation | shares compounds with RGS16-Gao HTS | bead-based flow cytometry RGS8-Galphao binding, fluorescence; actives lie on both sides | actives 3% (n = 1,700) | binding response (% of control), % at 10 µM; in the data active means binding response below about 72% or above about 130%; inactive means in between;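 further: Galphao activated as GDP AlF4 complex before binding bead RGS8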
RGS7-Gao confirm = RGS7-Galphao interaction regulation, single point confirmation | shares compounds with RGS16-Gao HTS | bead-based flow cytometry RGS7-Galphao binding; actives lie on both sides | response (percent of control binding), % at 10 µM | actives 7.8% (n = 1,700) | AID 1837; in the data active means response below about 75% or above about 130%; inactive means in between;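 further: fluorescent Galphao activated with GDP and aluminum fluoride binding bead-coupled RGS7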
RGS16-Gao conf = RGS16-Galphao interaction regulation, single point confirmation; response (% of control binding), % at 10 µM; AID 1838; shares compounds with RGS16-Gao HTS; bead-based flow cytometry, RGS16-Galphao binding; actives lie on both sides; actives 4% (n = 1,700); in the data active means response below about 74% or above about 130%; inactive means in between;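 further: Galphao activated as the GDP aluminium fluoride complex binding bead-coupled RGS16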
RGS4-Gao confirm = confirmation of regulators of human RGS4-Galphao interaction | shares compounds with RGS16-Gao HTS | RGS4-Galphao binding, multiplexed bead flow cytometry; actives lie on both sides | binding response (% of control), % at 10 µM | actives 4% (n = 1,700); in the data active means binding response below about 74% or above about 130%; inactive means in between
RGS19-Gao single = RGS19-Galphao interaction regulation, single point confirmation. shares compounds with RGS16-Gao HTS. bead-based flow cytometry RGS19-Galphao binding; actives lie on both sides. response (percent of control binding), % at 10 µM. actives 5% (n = 1,700). AID 1841; in the data active means response below about 50% or above about 160%; inactive means in between
Numbers stand for hits; - = inactive; ? = inconclusive; . = no result given; [ ] = dose if it differs, or a comment. Unless noted, how the calls were made is not given here.

SMILES	RGS8-Gao	RGS7-Gao	RGS4-Gao reg	RGS16-Gao HTS	Avidin bead fluor	GSH bead fluor	RGS4-Gao HTS	Avidin counter	RGS8-Gao confirm	RGS7-Gao confirm	RGS16-Gao conf	RGS4-Gao confirm	RGS19-Gao single
O=c1[nH]c2ccccc2nc1/C=C/c1ccc(Cl)cc1	.	.	.	.	.	-	.	-	-	-	-	-	-
c1ccc(-c2nc(-c3ccco3)n3ccccc23)cc1	7.9	0.6	-6.6	-2.4	-	-	.	-	-	-	-	-	-
COc1ccc(/C=C/C(=O)c2c(O)ccc3c(C)cc(=O)oc23)cc1	-	-	-	-	-	-	.	.	.	.	.	.	.
COc1ccc(NS(=O)(=O)c2ccc(OCC(=O)N3CCOCC3)cc2)cc1	13	16	21	12	-	-	.	-	-	-	-	-	-
CCN(CC)C(=O)CSc1nc(O)cc(=O)n1CC	-	166[activator]	-	-	156	-	126	.	.	.	.	.	.
OCCSc1nc(-c2ccccc2)nc2c1CCC2	-	-	-	15.4	-	-	95.5	-	-	-	-	-	-
CCN(CC(=O)Nc1ccc2c(c1)OCCO2)c1ccc(S(=O)(=O)N2CCOCC2)cn1	-	-	-	-83	-	-	80	-	-	-	-	-	-
O=C(COc1ccc2ccccc2c1)N1CCN(C(=O)c2ccc([N+](=O)[O-])cc2)CC1	-	-	-	-	-	-	.	.	.	.	.	.	.
O=C(Nc1cnccn1)Nc1ccc(Cl)cc1Cl	.	.	.	.	.	-	.	-	-	-	-	-	-
Cc1ccc(NC(=O)Cn2sc3nc(C)cc(C)c3c2=O)c(Cl)c1	-	?	-	16.2	-	.	88.2	-	65.0	-	21.6	-	17.9
CCc1c(O)c(/C(C)=N\O)c(=O)n(-c2ccccc2)c1-c1ccccc1	-	-	-	271.4[activator]	-	-	110.6	-	-	-	-	-	-
Cc1ccc(-n2c(SCC(=O)NCCN3C(=O)CSC3=O)nnc2-c2ccccc2)cc1	-	-	-	18.4	-	-	89.8	-	-	-	-	-	-
COc1ccccc1N1CCN(C(=O)c2c(-c3ccccc3Cl)noc2C)CC1	-	-	-	-11	-	-	64	-	-	-	-	-	-
COc1ccc(C(F)(F)F)cc1NC(=O)c1nc2nc(C)cc(C(F)F)n2n1	30	33	38	-	-	-	.	-	-	-	-	-	-
Fc1ccc(-c2csc(N3CCOCC3)n2)cc1	-	?	-	-	-	.	.	.	.	.	.	.	.
COC(=O)C1=C(N)Oc2cc(C)n(Cc3cccnc3)c(=O)c2C1c1cccc(OC)c1OC (stereo unspecified)	-	240[activator]	-	-	148	-	125	-	-	-	-	-	-
O=C(O)/C=C/C(=O)NC1CCC(CC2CCC(NC(=O)/C=C/C(=O)O)CC2)CC1 (stereo unspecified)	-	-	-	-	-	-	.	.	.	.	.	.	.
O=C(c1c[nH]c2ccccc12)C(F)(F)F	-	?	-	-	-	.	.	.	.	.	.	.	.
Cc1c(CN(C)C(=O)c2ccc(Br)o2)cnn1C	-	-	-	-	-	-	.	.	.	.	.	.	.
CCOC(=O)C1=C(N)OC2=C(C(=O)CCC2)C1c1ccccc1OCC (stereo unspecified)	-	296[activator]	-	-	172	-	135	-	-	-	-	-	-
CNc1ccc(Oc2nc([N+](=O)[O-])nn2C)cc1	-	-	-	-	-	-	.	.	.	.	.	.	.
CCCOC1CCCN(Cc2nc(-c3ccc(C(=O)OC)cc3)no2)C1 (stereo unspecified)	-	?	-	-	-	.	.	.	.	.	.	.	.
CCc1ccc(N(CC(=O)NCc2ccc(F)cc2)C(=O)c2csnn2)cc1	-	-	-	-	-	-	.	.	.	.	.	.	.
Cc1ccnc(NS(=O)(=O)c2ccc3c(c2)CCO3)c1	-	?	-	-	-	.	.	.	.	.	.	.	.
O=C(CCC(=O)N/N=C/c1ccccc1O)NCc1ccccc1	-	-	-	-	-	-	.	.	.	.	.	.	.
SMILES	RGS8-Gao	RGS7-Gao	RGS4-Gao reg	RGS16-Gao HTS	Avidin bead fluor	GSH bead fluor	RGS4-Gao HTS	Avidin counter	RGS8-Gao confirm	RGS7-Gao confirm	RGS16-Gao conf	RGS4-Gao confirm	RGS19-Gao single
Cc1nc2c(cc1C#N)C(=O)c1ccccc1-2	-	-	-	18	-	-	86	-	-	-	-	-	-
Cc1nn(Cc2ccccc2Cl)c2sc(C(=O)Nc3ccccc3N3CCOCC3)cc12	-	-	-	-	-	-	.	.	.	.	.	.	.
O=C(CN1CCN(c2ccccc2F)CC1)N1N=CCC1c1ccccc1 (stereo unspecified)	-	-	-	-	-	-	.	.	.	.	.	.	.
COc1ccccc1-c1cc(C(=O)NCc2ccc(F)cc2)no1	-	-	-	-	-	-	.	.	.	.	.	.	.
CCCCn1c(-c2csc(C(C)C)c2)n[nH]c1=S	-	-	-	-	-	-	.	-	-	-	-	-	-
O=C(N/N=C/c1cc(Cl)cc([N+](=O)[O-])c1O)NC12CC3CC(CC(C3)C1)C2	-	-	-	-	-	-	.	.	.	.	.	.	.
COc1ccc(N(CC(=O)NCCc2ccc(Cl)cc2)S(=O)(=O)c2c(C)[nH]c(=O)[nH]c2=O)cc1	-	-	-	-	-	-	.	.	.	.	.	.	.
COC1=C/C(=C/c2c(N)n3cc(C)sc3nc2=O)C=CC1=O	-	-	-	-	-	-	.	.	.	.	.	.	.
O=C(N/N=C/c1cc([N+](=O)[O-])ccc1O)c1cc(-c2ccccc2)nc2ccccc12	-	42.5	-	-	-	-	54.2	-	-	-	-	-	-
CCOC(=O)c1c(C)n(CC)c2ccc(OC(=O)c3ccc([N+](=O)[O-])cc3)cc12	-	.	-	-	-	-	.	-	-	-	-	-	-
O=[N+]([O-])c1cccc(/C=N/n2c(COc3ccccc3)n[nH]c2=S)c1	-	-	-	271.6[activator]	-	-	117.9	-	-	-	-	-	-
CCOC(=O)CC(=O)CSCC(=O)Nc1ccc(C)cc1	57	43	47	-	-	-	.	-	-	-	-	-	-
